Experiments:
Assay in all cases: PBM binding z-score (relative to random genomic background probes); higher = stronger binding; sequences stand for … in GC…GCGATTGACAGCGTAGAATGAAGG
[1] = tested on: FXR:RXRa (NR concentration 270 nM, RXRa partner concentration 90 nM)
In short: (§1)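 Random background probes are the reference for binding z-scores. These scores derive from regression-normalized fluorescence on custom Agilent 4×180K protein-binding microarrays incubated 1 h with ligand-free nuclear receptor dimers. Binding was detected with antibodies against each partner (one per run).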

[2] = tested on: LXRa:RXRa (NR concentration 270 nM, RXRa partner concentration 90 nM)
In short: as §1

[3] = tested on: LXRa homodimer (NR concentration 270 nM)
In short: as §1

[4] = tested on: LXRb:RXRa (NR concentration 270 nM, RXRa partner concentration 90 nM)
In short: as §1

[5] = tested on: LXRb homodimer (NR concentration 270 nM)
In short: as §1

[6] = tested on: PPARa:RXRa (NR concentration 270 nM, RXRa partner concentration 90 nM)
In short: as §1

[7] = tested on: PPARg:RXRa (NR concentration 180 nM, RXRa partner concentration 90 nM)
In short: as §1

[8] = tested on: PPARg:RXRa 270nM:90nM, anti-RXR (NR concentration 270 nM, RXRa partner concentration 90 nM)
In short: as §1

[9] = tested on: PPARg:RXRa 30nM:10nM, anti-RXR (NR concentration 30 nM, RXRa partner concentration 10 nM)
In short: as §1

[10] = tested on: PPARg:RXRa 90nM:30nM, anti-RXR (NR concentration 90 nM, RXRa partner concentration 30 nM)
In short: as §1

[11] = tested on: PPARg:RXRa DBDmut IVT, anti-RXR (DBD mutation: RXRa K156A/R161A, NR concentration 270 nM, RXRa partner concentration 90 nM)
In short: as §1

[12] = tested on: PPARg:RXRa IVT, anti-PPARg (NR concentration 270 nM, RXRa partner concentration 90 nM)
In short: as §1

[13] = tested on: PPARg DBDmut:RXRa IVT, anti-PPARg (DBD mutation: PPARg1 K132A/R137A, NR concentration 270 nM, RXRa partner concentration 90 nM)
In short: as §1

[14] = tested on: PPARg DBDmut IVT, anti-PPARg (DBD mutation: PPARg1 K132A/R137A, NR concentration 270 nM)
In short: as §1

[15] = tested on: PPARg homodimer (NR concentration 180 nM)
In short: as §1

[16] = tested on: PXR:RXRa (NR concentration 270 nM, RXRa partner concentration 90 nM)
In short: as §1

[17] = tested on: PXR homodimer (NR concentration 270 nM)
In short: as §1

[18] = tested on: RARa:RXR (NR concentration 270 nM, RXRa partner concentration 90 nM)
In short: as §1

[19] = tested on: RARa homodimer (NR concentration 270 nM)
In short: as §1

[20] = tested on: RARb:RXRa (NR concentration 270 nM, RXRa partner concentration 90 nM)
In short: as §1

Sequence	PBM binding z-score [1]	PBM binding z-score [2]	PBM binding z-score [3]	PBM binding z-score [4]	PBM binding z-score [5]	PBM binding z-score [6]	PBM binding z-score [7]	PBM binding z-score [8]	PBM binding z-score [9]	PBM binding z-score [10]	PBM binding z-score [11]	PBM binding z-score [12]	PBM binding z-score [13]	PBM binding z-score [14]	PBM binding z-score [15]	PBM binding z-score [16]	PBM binding z-score [17]	PBM binding z-score [18]	PBM binding z-score [19]	PBM binding z-score [20]
TAGCCTAGGTCATTCAGGGGCCAGTGTAGAAAGC	4.78	3.98	0.7	3.06	1.08	3.66	1.53	2.43	0.00175	1.14	1.87	2.74	0.0729	-0.141	1.39	2.27	-0.259	3.32	-0.591	3.96
ACTAGCAGGCCAAGTTTGGGTCACTAAAACAAAG	0.0701	0.104	-0.274	0.749	-0.496	1.58	0.26	0.637	-0.145	0.427	0.86	1.41	-0.183	-0.616	0.00653	0.707	-0.272	1.49	-0.238	1.79
CCTTACGGGTCACGAGCTTATAGCACGACGAGCG	6.56	4.18	-0.258	3.49	-0.00639	5.9	6.33	6.04	2.64	4.89	3.78	4.75	2.37	2.07	3.27	3.85	-0.361	5.25	0.902	4.42
GCTGCTAGGTCAGGTTGGTCAGCCAACGGGTACG	1.12	0.345	-0.418	0.336	-0.341	1.36	0.298	1.1	-0.412	0.115	2.43	2.2	-1.3	-1.25	0.608	0.00259	-0.305	0.503	-0.0936	3.2
CTTACTGGGCCAAAAAGGTCATTGATGCCGATAA	4.42	4.75	3.31	4.26	0.76	5.17	5.05	5.24	2.89	4.69	6.06	5.95	2.51	1.61	4.12	5.01	4.11	5.16	1.79	4.03
CGTCGAAGGTCAGAGAGGTCAGTGAATGCCGAGT	6.25	5.11	3.28	4.34	0.365	4.79	3.57	4.39	1.28	3.06	2.6	3.03	-0.434	-0.601	6.33	6.06	11.6	5.68	3.9	5.05
CCTACTGGGCCATCAGGTCCTTGATATCAACGTT	-0.312	-0.421	-0.282	-0.452	-0.521	0.449	0.742	1.4	-0.0903	0.582	3.89	3.63	0.113	-0.684	0.311	-0.471	-0.404	-0.307	0.115	0.33
TCGAGTAAGTTAGGGGCATTCAGAATGGCGTCGA	0.474	0.581	-0.298	0.52	-1.13	0.686	-0.191	0.338	1.03	0.613	0.867	-0.26	-1.43	-0.704	0.141	0.512	0.0747	0.66	-0.608	0.456
ATCGAAAGGTCGACGAAGTGAGTATACACCGTTT	3.64	2.87	-0.00377	2.49	0.429	3.98	2.23	2.51	0.7	1.46	0.569	1.5	1.34	0.821	1.08	2.28	-0.00563	2.81	-0.0339	3.71
TCTTGTAGATCAATAGAGGTTAATAAAGTGCGCT	0.771	5.4	0.943	3.5	-0.00633	1.72	0.484	1.59	2.72	2.15	1.47	1.13	0.628	0.945	0.295	2.84	0.364	1.63	0.341	0.772
CCTACTGGGCCATTCAGAGCTCATTGATCATATG	-0.592	-0.786	-0.476	-0.728	-0.785	0.169	0.223	0.0807	-0.459	-0.224	4.75	3.12	-0.435	-0.6	-0.275	-0.612	-0.562	-0.258	-0.409	-0.143
ATCGAAAGGTCGAAGGTGAGTATTCCCACCCGAA	4.33	3.66	0.077	2.78	0.842	4.58	4.28	5	1.99	4.39	0.38	2.13	0.944	0.361	2.58	2.89	-0.082	4.32	0.118	3.64
GCAACTGGGGCATCAGCAGGTTACCATAACTTAA	-0.117	-0.265	-0.205	1.08	-0.444	1.83	2.26	1.76	0.0895	1.1	5.86	5.15	-0.129	0.0733	0.577	0.0192	-0.0956	0.138	-0.393	0.963
ATCTCTAGGTAAGACTCAGTTCATTGAAGAACGC	0.66	1.1	1.32	0.779	1.11	0.841	0.175	0.381	0.0967	0.482	2.32	1.16	1.33	1.23	1.13	2.6	4.35	1.04	1.62	0.694
ATCGAAAGGCCGAAGGTGAGTATACCCACCCGAA	-0.216	-0.00303	-0.202	-0.349	-0.732	0.657	1.25	1.31	0.275	0.738	-0.869	0.122	-0.0521	-0.507	-0.197	-0.245	-0.678	0.273	-0.544	1.04
CGTCCTAGGTCAGAGAGGTCAGTGAATGCCGAGT	3.96	3.93	2.32	3.09	-0.0595	3.75	2.04	3.12	0.277	1.95	2.86	3.03	-0.901	-1.15	5.14	4.85	8.52	4.68	2.45	4.4
TCATATAGGTAATACAGGTTAAAGTCGGCATCTA	1.72	2.72	2.2	1.82	0.603	2.28	1.93	2.74	4.37	3.53	4.34	3.27	1.19	1.83	1.52	1.32	0.749	1.97	1.97	0.992
TCTTGTCGATCAGCAGGTTAAGAAAGCTGGCCAA	0.435	0.635	-0.135	0.381	0.00876	0.714	-0.663	1.47	2.63	1.91	1.61	0.358	-0.732	0.173	0.131	0.254	-0.436	0.75	-0.254	0.466
CGTCCAAGCTCAATGCTAGGTCAGTGAAAGCATT	-0.232	-0.0286	0.428	-0.0522	-0.887	0.167	-0.576	-0.605	-0.752	-0.627	0.189	0.0626	-1.2	-1.34	-0.137	0.0332	-0.275	0.319	-0.477	0.961
ACTATTAGTTGAGACGAGGGCAACTGATAGGTTG	0.629	-0.0348	0.074	-0.0916	-0.0432	0.621	0.7	0.45	0.365	0.668	0.393	0.643	1.37	1.23	0.253	1.22	0.231	0.44	0.299	1.16
CCAGACAGGTGAGAAGGTAACTCTGCCTCGATTA	0.00014	0.0948	-0.229	0.114	-0.103	0.793	0.466	0.906	-0.293	0.346	1.34	0.644	-0.0545	-0.239	0.832	0.051	0.394	0.441	-0.197	0.638
CGAACTAGGTCATTGACAGGACCGTGAATAGTAA	4.32	2.36	0.141	1.66	-0.048	4.62	7.17	6.36	3.72	5.79	8.09	8.42	3.24	1.41	2.02	0.914	-0.0715	1.5	0.647	3.51
TCATATAGGTAAAAGTGAAAGTCGAACGATATGA	0.173	0.399	-0.314	-0.0823	0.0543	1.84	3.25	4.43	4.62	4.68	3.02	2.69	1.14	1.16	0.424	0.212	0.0345	0.234	0.539	0.22
ACTATTAGTTGACTTAGGGCGACCGATACGACGC	0.233	-0.0475	-0.0351	-0.0198	0.794	-0.104	0.88	0.00253	0.295	0.183	0.407	0.174	1.73	1.51	0.828	-0.0513	0.0652	0.194	0.515	0.512
TTACCAAGGTGAGCTGAGGTCGTTCATCCAACTC	1.08	1.32	0.0661	0.862	-1.08	1.68	0.347	1	0.0261	0.463	1.05	2.17	-0.164	-0.434	-0.159	5.33	0.906	1.82	-0.552	1.74
ATCTCTAGGTAAAGATAGTTCAGTGACTGCAAAT	0.289	4.19	0.906	0.867	0.656	0.677	0.174	0.437	0.221	0.0894	2.25	1.52	1.25	0.496	0.972	1.06	0.522	0.54	1.52	0.693
AGTCAAAGTTCACTAGGTAACGTCAGATTCAGCT	4.66	4.88	2.92	2.84	0.994	4.68	6.81	6.74	4.13	5.98	2.77	4.95	1.36	0.959	2.35	3.97	3.07	3.22	1.07	4.88
GCTTACGGGTCAATGGTTATAGCATGAATAGAAT	4.8	2.75	-0.289	2.89	0.196	4.78	4.3	4.54	1.86	3.57	3.66	3.16	0.504	0.889	1.06	2.21	0.167	3.03	0.149	3.43

Reference: the supplement of paper PMC6555819
